From PubChem BioAssay (NCATS)
Several values for one entry are separate records, joined by “and”; a condition that tells them apart may be missing. Equal values may be shown once. Inconclusive results are not listed. Entries that show only a call come without a potency. Some compounds were tested as several samples or in several runs, with calls that do not always agree. Activity calls are given as the source filed them. Unless noted, calls come from the whole dose curve; as a rule, active = well fitted curve in the direction sought with a large enough effect; inconclusive = small, poorly fitted or top-dose-only effect, or another doubt; inactive = no such curve, though single readings can be large; an effect the other way counts as inactive or inconclusive.

What was measured:
[1] = biological target: Cytochrome P450 2C9 (Homo sapiens) (UniProt P11712); assay: Cytochrome P450 family 2 subfamily C member 9 (CYP2C9) small molecule antagonists: luciferase biochemical (cell-free) qHTS assay (AID 1645842; active = well fitted curve in the direction sought with a large enough effect in the repeat runs; an effect the other way counts as inactive or inconclusive; note: nearly all actives have a fitted effect of over 55% in size; for activity change, negative = inhibition: series mostly up to about 57 µM)
In short: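 P450-Glo CYP2C9 system: proluciferin substrate with enzyme in mix containing 0.4% BSA, 10 min at room temperature, then NADPH regeneration solution added and incubated 1 h at 37C. Detection reagent stopped reaction; luminescence read after 20 min as RLU.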

[2] = Primary qHTS for inhibitors of nuclear receptor binding SET domain protein 2 (NSD2) in an isogenic RCH-ACV NSD2 p.E1099K mutant (9B) (AID 1645876); note: nearly all actives have a fitted effect of over 70% in size
[3] = Primary qHTS for inhibitors of nuclear receptor binding SET domain protein 2 (NSD2) in an RCH-ACV wild type WT cells (2C) (AID 1645877); note: nearly all actives have a fitted effect of over 70% in size
Potency is the fitted concentration of half-maximal effect.

Chain of Cytochrome P450 2C9 (Homo sapiens) (P11712 whole entry, looked up): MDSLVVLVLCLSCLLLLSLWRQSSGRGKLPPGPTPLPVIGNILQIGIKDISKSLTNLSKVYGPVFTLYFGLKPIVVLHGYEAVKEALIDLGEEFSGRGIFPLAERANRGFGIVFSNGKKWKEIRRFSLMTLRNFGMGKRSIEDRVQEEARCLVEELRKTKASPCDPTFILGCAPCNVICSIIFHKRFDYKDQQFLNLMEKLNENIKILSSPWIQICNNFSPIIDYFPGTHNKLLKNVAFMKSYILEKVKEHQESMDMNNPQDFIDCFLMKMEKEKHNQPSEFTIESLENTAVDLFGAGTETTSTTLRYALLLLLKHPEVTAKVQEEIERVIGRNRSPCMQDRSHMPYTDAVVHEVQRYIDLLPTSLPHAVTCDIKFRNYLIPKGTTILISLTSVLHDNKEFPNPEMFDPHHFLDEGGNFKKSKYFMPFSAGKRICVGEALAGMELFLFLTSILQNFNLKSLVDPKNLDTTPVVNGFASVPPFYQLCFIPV

Structure (SMILES) | Potency [1] | Potency [2] | Potency [3] | activity change, negative = inhibition [1] | activity change, negative = viability loss [2] | activity change, negative = cell killing [3]
C=C1CC[C@@H]2[C@](C)(CO)[C@H](O)CC[C@@]2(C)[C@@H]1C/C=C1/C(=O)OC[C@H]1O | inactive | 8.33 µM (active) | 7.42 µM (active) |  |  | 
Cc1cc(N2CCCCC2)nc2ccccc12 | inactive | inactive | inactive |  |  | 
CCn1nnnc1NCc1ccc(C(C)C)cc1 | 7.56 µM (active) | inactive | inactive |  |  | 
CCOc1nc2cccc(C(=O)OCc3oc(=O)oc3C)c2n1Cc1ccc(-c2ccccc2-c2noc(O)n2)cc1 | 3.38 µM (active) | inactive | inactive |  |  | 
CC(=O)OC(C)OC(=O)C(C)c1ccc(-c2ccccc2)c(F)c1 (stereo not given) | 9.77 µM (active) | inactive | inactive |  |  | 
O=C(c1ccc(C#Cc2cccc(F)c2)cn1)N1CC2CC2C1 (stereo not given) | 23.9 µM (active) | inactive | inactive |  |  | 
COc1ccc2cc(OCC3(C(=O)O)CN(C(=O)c4ccc(F)cc4)C3)ccc2c1 | 16.9 µM (active) | inactive | inactive |  |  | 
COc1cc2c(cc1OC)CN(C(=O)[C@@H](NCc1ccncc1)C(C)(C)C)CC2 | 1.69 µM (active) | inactive | inactive |  |  | 
O=C1NC(=Nc2ccccc2F)S/C1=C\c1ccc(C(=O)O)cc1 | 10.7 µM (active) | inactive | inactive |  |  | 
C[C@@H](Nc1cc(NS(=O)(=O)N2CCC2)nc(SCc2cccc(F)c2F)n1)[C@@H](O)CO | inactive | inactive | inactive |  |  | 
COc1ccccc1[C@@H]1C2=C(CC(C)(C)CC2=O)Nc2n[nH]c(C(F)(F)F)c21 | 8.49 µM (active) | inactive | inactive |  |  | 
CC1(C)CCC(C)(C)c2cc3c(cc21)Sc1ccccc1N=C3c1ccc(C(=O)O)cc1 | inactive | inactive | inactive |  |  | 
COC(=O)[C@H](CC1C=NC=N1)NCC12CC3CC(CC(C3)C1)C2 (stereo not given in full) | inactive | inactive | inactive |  |  | 
CON(C)C(=O)N1N=C(c2cc(F)ccc2F)S[C@@]1(CCCN)c1ccccc1 | 3.01 µM (active) | 9.2 nM (active) and 14.8 nM (active) | 6.5 nM (active) and 13.2 nM (active) |  |  | 
O=C(c1ccccn1)c1cnn2c(-c3ccncc3)ccnc12 | 12 µM (active) | inactive | inactive |  |  | 
NC(Cc1c[nH]c2ccccc12)C(=O)NC(CCC(=O)O)C(=O)O (stereo not given) | inactive | inactive | inactive |  |  | 
CCc1c(CC(N)=O)c2cc(OCCCP(=O)(O)O)ccc2n1Cc1ccccc1 | inactive | inactive | inactive |  |  | 
CN(C)C/C=C/C(=O)Nc1ccc(C(=O)Nc2cccc(Nc3ncc(Cl)c(-c4c[nH]c5ccccc45)n3)c2)cc1 | 7.56 µM (active) | 18.3 nM (active) and 52.5 nM (active) | 18.3 nM (active) and 46.8 nM (active) |  |  | 
CNC(=O)Nc1ccc(OC)c(NC(=O)NC(=O)c2cc(F)c(F)cc2Cl)c1 | inactive | inactive | inactive |  |  | 
CC(=O)N1CCN(NC(=O)c2ccc(F)cc2)CC1 | inactive | inactive | inactive |  |  | 
Cc1cc(C)cc(NC(=O)Cc2ccc(OC(C)(C)C(=O)O)cc2)c1 | inactive | inactive | inactive |  |  | 
CCC(CC)n1ccc2c(C(=O)NCc3c(C)cc(C)[nH]c3=O)cc(C#N)cc21 | 4.77 µM (active) | inactive | inactive |  |  | 
CCc1cc2c(=O)c(-c3nc4ccccc4s3)coc2c(CN2CCCCC2)c1O | 0.12 µM (active) | inactive | inactive |  |  | 
CCCCNC(=O)[C@@H]1Cc2ccccc2N1C(=O)[C@@H](N)CC | inactive | inactive | inactive |  |  | 
CCC(=O)N[C@@H]1Cc2ccccc2[C@H](c2ccccc2)C1 | 3.01 µM (active) | inactive | inactive |  |  | 
Cc1cc(C)c(S(=O)(=O)N(Cc2ccc(-c3cccc(S(C)(=O)=O)c3)cc2)Cc2ccc(C(F)(F)F)o2)c(C)c1 | 0.268 µM (active) | inactive | inactive |  |  | 
O=C(Nc1cccnn1)N1CCC(=Cc2cccc(Oc3ccc(C(F)(F)F)cn3)c2)CC1 | inactive | 11.5 µM (active) | 10.3 µM (active) |  |  | 
CC(NCc1ccc(OCc2cccc(F)c2)cc1)C(N)=O (stereo not given) | inactive | inactive | inactive |  |  | 
O=C(C1CC1)N1CC[C@@H](Cc2n[nH]c(=O)n2-c2ccc(-c3ccc4occc4c3)cc2)C1 | 6.74 µM (active) | inactive and 16.6 µM (active) | inactive and 18.6 µM (active) |  |  | 
CC(C)(C)NCc1cc(Nc2ccnc3cc(Cl)ccc23)c2c(c1O)CCCC2 |  |  |  | -23.1% [at 11.5 µM] (inactive) | -8.87% [at 0.588 µM] (inactive) | -13.7% [at 0.588 µM] (inactive)
